# Screening data as filed in PubChem.
# G9a block: inhibitors of human histone lysine methyltransferase G9a; G9a H3K9 monomethylation, AlphaScreen, 2 h; 350,000 tested, 8.8% active; Q96KQ7; Potency, µM (doses to about 102 µM), without a hit: at the highest dose activity, negative = inhibition, usual class: inhibitors; note: % is set by controls: 0 for no effect and ±100 for the full control effect; nearly all actives have a fitted effect of over 75% in size
#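 G9a (20 nM) was preincubated 15 min with compound, then reacted 2 h at room temperature with 500 nM biotin-H3K9 peptide and 20 µM SAM. Monomethyl-H3K9 detected by AlphaScreen using anti-H3K9me1 antibody.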
# JMJD2A Tudor inh: blocks the human JMJD2A Tudor domain; Potency, µM (doses to about 114 µM), without a hit: at the top dose activity change, negative = inhibition, actives largely listed as inhibitors; O75164; AID 504339; AlphaScreen JMJD2A-Tudor / H3K4me3 peptide binding; 390,000 tested, 4.4% active; note: % is set by controls: 0 for no effect and ±100 for the full control effect; nearly all actives have a fitted effect of over 50% in size
# Target sequence (O75164 whole entry, looked up, the tested form may be a part): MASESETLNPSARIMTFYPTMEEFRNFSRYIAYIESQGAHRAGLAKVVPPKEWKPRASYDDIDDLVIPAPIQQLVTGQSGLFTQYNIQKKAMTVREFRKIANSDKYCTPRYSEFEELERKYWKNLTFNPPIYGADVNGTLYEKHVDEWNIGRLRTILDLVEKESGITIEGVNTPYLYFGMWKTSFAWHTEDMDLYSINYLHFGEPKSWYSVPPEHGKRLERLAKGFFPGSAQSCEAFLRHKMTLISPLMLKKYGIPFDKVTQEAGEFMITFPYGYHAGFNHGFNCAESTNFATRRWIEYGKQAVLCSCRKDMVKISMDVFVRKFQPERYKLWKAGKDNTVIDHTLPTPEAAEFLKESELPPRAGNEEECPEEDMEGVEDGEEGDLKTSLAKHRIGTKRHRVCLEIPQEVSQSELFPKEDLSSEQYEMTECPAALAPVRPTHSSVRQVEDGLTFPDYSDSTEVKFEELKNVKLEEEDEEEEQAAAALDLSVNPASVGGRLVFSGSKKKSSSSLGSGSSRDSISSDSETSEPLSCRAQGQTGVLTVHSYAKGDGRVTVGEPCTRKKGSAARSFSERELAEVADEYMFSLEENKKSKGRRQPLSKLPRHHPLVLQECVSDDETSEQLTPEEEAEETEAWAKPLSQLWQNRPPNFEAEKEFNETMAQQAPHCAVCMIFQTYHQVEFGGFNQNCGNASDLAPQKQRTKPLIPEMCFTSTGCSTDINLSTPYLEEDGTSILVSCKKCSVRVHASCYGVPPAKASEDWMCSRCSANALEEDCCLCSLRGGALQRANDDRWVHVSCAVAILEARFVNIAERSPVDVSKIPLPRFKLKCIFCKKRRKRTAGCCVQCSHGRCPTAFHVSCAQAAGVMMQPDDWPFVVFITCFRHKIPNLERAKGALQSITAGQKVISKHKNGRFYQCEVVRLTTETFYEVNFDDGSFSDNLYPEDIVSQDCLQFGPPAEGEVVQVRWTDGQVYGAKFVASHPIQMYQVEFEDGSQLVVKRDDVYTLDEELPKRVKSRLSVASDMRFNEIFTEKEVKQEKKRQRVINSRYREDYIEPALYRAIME
# BAZ2B block: inhibitors of human BAZ2B bromodomain. AlphaScreen BAZ2B-H3K14Ac peptide displacement. Potency, µM (titrated, usually from 114 µM), for the others: at the top dose activity change, negative = inhibition, actives largely listed as inhibitors. 360,000 tested, 4.4% active; note: % is set by controls: 0 for no effect and ±100 for the full control effect; nearly all actives have a fitted effect of over 60% in size
#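 AlphaScreen displacement of biotin-H3(5-23)K14Ac peptide (50 nM final) from BAZ2B (50 nM final) in PBS pH 7.4, 0.01% Tween-20; complex preformed 30 min RT, then compounds (top 110 uM) 30 min RT, beads 20 min dark.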
# TDP1 inh: blocks human tyrosyl-DNA phosphodiesterase 1; Q9NUW8; recombinant TDP1, AlphaScreen DNA substrate cleavage; Potency, µM (series often up to 130 µM), for the others: top-dose activity change, negative = inhibition, usual class: inhibitors; 350,000 tested, 0.28% active; AID 485290; note: % is set by controls: 0 for no effect and ±100 for the full control effect; nearly all actives have a fitted effect of over 40% in size
#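 Recombinant E. coli-expressed Tdp1 (1 nM) preincubated with compound 15 min at RT, then 5'-biotin/3'-phosphotyrosine-FITC DNA substrate (15 nM) added for 5 min. AlphaScreen beads (10 ug/ml) added, 10 min RT; tyrosine-FITC cleavage read as signal loss.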
# HP1b binding inh: blocks HP1-beta chromodomain binding to methylated histone tails. AlphaScreen HP1-beta / biotin-H3K9me3 peptide binding. P83916. Potency, µM (series often up to 114 µM), for inactives: at the highest dose activity change, negative = inhibition, actives largely listed as inhibitors. 390,000 tested, 0.56% active; note: nearly all actives have a fitted effect of over 70% in size
#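 AlphaScreen: HP1-beta (50 nM) preformed 30 min with biotin-H3(1-18)K9me3 peptide (50 nM) in PBS pH 7.4, 0.01% Tween-20. Compound added for 30 min at RT, then streptavidin donor/nickel chelate acceptor beads (10 ug/mL) for 30 min.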
# Sfp PPTase inh: Sfp phosphopantetheinyl transferase inhibition. 310,000 tested, 3.5% active. AID 1490. Q9F4F7. Potency, µM, without a hit: largest response in the series, negative = inhibition, most hits filed as inhibitors. Biochemical Sfp PPTase activity, qHTS;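 note: the enzyme is Sfp with the accession as filed and its product quenches rhodamine fluorescence; 0% = enzyme reaction without inhibitor and -100% = no enzyme wells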
#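 Step 1, compound plus 15 nM Sfp-PPTase, 15 min, room temperature. Step 2, add rhodamine-CoA (5 uM) and BHQ-2-YbbR (12.5 uM). Step 3, read 525/598 nm fluorescence at 0 and 30 min.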
# * hit, by the source's call; ? = inconclusive; · = no result given; ! = not active in a repeat; [ ] = another dose, or the depositor's remark. Most compounds without a hit are left out; they make up all but 12% or so of the library. Calls come from the whole dose curve; as a rule, active = well fitted curve in the direction sought with a large enough effect; inconclusive = small, poorly fitted or top-dose-only effect, or another doubt; inactive = no such curve, though single readings can be large; an effect the other way counts as inactive or inconclusive. Potency is the fitted concentration of half-maximal effect.
SMILES,G9a block,JMJD2A Tudor inh,BAZ2B block,TDP1 inh,HP1b binding inh,Sfp PPTase inh
O=C(CN1CCN(S(=O)(=O)c2ccc(Cl)cc2)CC1)Nc1ccc2c(c1)OCO2,-18%,1%[11.4 µM],-11%,6%,-6%,2%
CC(=O)Nc1c(C)nn(-c2ccccc2)c1N1CCC(C(=O)NCc2ccccc2Cl)CC1,-6%[59 µM],6%,-3%,0%,30%[57 µM],·
COc1ccc(N2CCN(C(=O)CC(C)S(=O)(=O)c3ccc4c(c3)NC(=O)CO4)CC2)cc1 (centres undefined),·,-35%,-11%,1%,-9%,-2%
O=C(O)c1ccc(-n2c(-c3cc(C4CC4)[nH]n3)n[nH]c2=S)cc1,18µM*,20µM*,-10%,?,44%,56µM*
CCOc1cc(/C=C2\CCC/C(=C\c3cc(Cl)c(O)c(OCC)c3)C2=O)cc(Cl)c1O,-7%[59 µM],-1%[11.4 µM],-3%[57.1 µM],2%,-28%,5%
COc1ccc2c(c1)OC(=O)CC2c1ccccc1OC (centres undefined),29%,-5%,·,-3%[56.1 µM],33%,-9%
CCCCNc1cc(NC2CCCCC2)c2c3c(onc13)-c1ccccc1C2=O,2µM*,10µM*,1.8µM*,12%,?,·
CC[C@]12CCCN3CCc4c(n(c5ccccc45)[C@](O)(C(=O)OC)C1)[C@@H]32,2%[12.7 µM],-3%,26%,·,22%,·
O=C(Cc1cccs1)Nc1nnc(SCC(=O)NC2CCCCC2)s1,?,-17%[57.1 µM],0%,1%,5%,0%
COc1ccc(C(=O)NC2CCN(S(=O)(=O)c3ccc(C)cc3)CC2)cc1,35%,7%,10%,·,37%,5%
CC(C)c1ccc(Nc2cc(C(=O)NC3CCCCC3)c3ccccc3n2)cc1,12%[59 µM],-13%,·,2%,24%,·
COc1cccc(-c2nnc3n2N=C(c2ccc(OC)cc2OC)CS3)c1,·,?,·,17%,·,45µM*
Cc1oc2ncn(C)c(=O)c2c1C(=O)N(C)c1ccccc1F,3%[59 µM],0%,13%[57.1 µM],3%,47%,·
CN1CCN(C(c2ccccc2)c2nnnn2Cc2ccccc2)CC1 (centres undefined),20%[59 µM],-8%,6%,2%,14%,15%
Nc1ccc(Oc2ccc3nc(-c4ccccc4)c(-c4ccccc4)nc3c2)cc1,·,?,?,7%,-11%,1%
CCc1cccc(NC(=O)c2coc(=O)c3ccccc23)c1,8%[59 µM],-15%,6%,3%,10%,·
CCn1c(CSc2nc3ccccc3[nH]2)n[nH]c1=S,?,6.3µM*,-3%,2%,11%,-3%
CCOc1cc(/C=C2\C(=O)N(c3cccc(C(=O)O)c3)N=C2C(F)(F)F)ccc1OCC(=O)Nc1ccccc1OC,·,·,50µM*,-7%,·,-2%
CCn1c(CSCc2ccc(F)cc2)nnc1SCC(=O)NCc1ccccc1,-11%[12.7 µM],-16%,11%,6%,50%,0%
CCC(C)(C)n1nnnc1C(c1ccc(O)cc1)N1CCc2ccccc2C1 (centres undefined),2.5µM*,89µM*,-35%,5%,?,14µM*
O=S(=O)(NC(=S)NC1CCCCC1)c1cccs1,20µM*,-13%,-25%,0%,0%,?
CCn1nnc2cc(C(=O)Nc3ccc(Cl)cc3C)ccc21,-19%[59 µM],-5%,-1%,0%,23%,·
COc1cc(/C=N/Nc2ccccn2)cc(OC)c1O,28µM*,-25%,-17%,3%,15%,35µM*
CC1(C)CC2CC(C)(CN2Cc2cccc([N+](=O)[O-])c2)C1 (centres undefined),·,20µM*,?,·,?,?
O=C(NCCCN1CCOCC1)c1cccnc1SCc1ccccc1Cl,10%,-8%,0%,3%,38%,-13%
SMILES,G9a block,JMJD2A Tudor inh,BAZ2B block,TDP1 inh,HP1b binding inh,Sfp PPTase inh
COC(=O)c1ccc(/C=C2\SC(=S)N(CCCC(=O)NCCCN3CCOCC3)C2=O)cc1,?,-33%,?,·,71µM*,-3%
CSc1cc2c(s1)c1cnn(Cc3cccc(O)c3)c(=O)c1n2C,·,-31%,·,1%,·,·
CN(CC(=O)Nc1ccccc1Br)C(=O)c1ccccc1OCc1ccc(Cl)cc1,·,-16%,·,·,26%,·
COc1ccc(CCNC(=O)CCC(=O)Nc2ccc3nc(N4CCN(C)CC4)cc(C)c3c2)cc1OC,-2%[59 µM],79µM*,-20%,-3%,-21%[57 µM],13%
CCOC(=O)c1[nH]cnc1C(=O)NC(C)C,?,35µM*,-37%,0%,-8%,2%
CCCCc1cc2c(cn1)=C(OC(=O)c1cccs1)C(C)(OC(=O)CC)C(=O)C=2 (centres undefined),·,·,·,8%[21 µM],·,-2%
O=C(/C=C/c1cccc(Cl)c1)NCCc1ccccc1,53%[59 µM],-20%,-3%,-3%,19%,20µM*
Cc1ccc(N(CC(=O)N2CCN(c3ccccc3F)CC2)S(=O)(=O)c2c(C)noc2C)cc1,8%[59 µM],-2%,0%,0%,56%,-8%
COc1ccc(S(=O)(=O)NCCOc2cccc3cccnc23)cc1OC,9%,-7%,-15%,2%,28%,19%
COc1ccccc1-c1oc2ccccc2c1C#CCCO,-40%[0.501 µM],?,50µM*,-5%,62%,·
O=c1[nH]c2ccccc2n2c(=S)[nH]nc12,·,3.5µM*,-15%,11%,-28%,-29%
CCOC(=O)c1c(C)[nH]c(C)c1S(=O)(=O)N1CCC(C(=O)N2CCN(c3cccc(C)c3)C(C)C2)CC1 (centres undefined),-28%[59 µM],?,79µM*,4%,15%,·
O=C(O)CSc1nc2ccccc2n1Cc1ccccc1,6%,89µM*,4%,4%,-2%,24%
O=c1cc(-c2ccccc2)n(S(=O)(=O)c2ccc3ccccc3c2)o1,·,45µM*,·,·,-19%,·
Cc1cccc(-c2nnn3c2nc(NCc2ccc4c(c2)OCO4)c2ccccc23)c1,-4%[59 µM],-3%,4%,-1%,39%,·
C[C@H]1COC(=O)[C@H]2CCCN2C(=O)[C@@H](C)COC(=O)[C@H]2CCCN2C1=O,·,·,·,7%[21 µM],·,-10%
CCOC(=O)[C@H]1[C@H]2COc3ccc(OC)cc3[C@@H]2N2C(=O)c3ccccc3NC(=O)[C@@]12C,18%[2.33 µM],-17%,-3%,-3%,29%,·
CCOc1ccccc1CSc1nc2ccccc2[nH]1,5%[59 µM],7%,6%,-3%,78%,0%
